{"source": "PubChem BioAssay (Tox21)", "note": "Records with an inconclusive call do not appear. Where a call stands in place of a potency, no number is given. The source made the active and inactive calls. Calls come from the whole dose curve; as a rule, active = well fitted cell-killing curve with a large enough effect in the repeat runs; inconclusive = weak or mixed curves, or effect the other way; inactive = flat fitted curve, though single readings scatter.", "data": [{"assay": "cAMP Responsive Elements (CRE) small molecule antagonists, cell-based qHTS assay: qHTS cell viability counter screen (AID 2060913); note: nearly all actives have a fitted effect of over 40% in size", "conditions": "CRE-bla HEK293T viability, CellTiter-Glo luminescence, 5 h; series mostly up to 92.4 µM", "how_it_was_run": "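Cytotoxicity counter screen multiplexed with the CRE-bla antagonist read: HEK293T cells in DMEM with dialyzed FBS and 25 mM HEPES were treated 3 hrs under 0.25 uM final NKH477, then viability measured by CellTiter-Glo luminescence.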", "values": [{"smiles": "CCOc1ccc(N=Nc2ccc(/C=C/c3ccc(N=Nc4ccc(OCC)cc4)cc3S(=O)(=O)O)c(S(=O)(=O)O)c2)cc1", "Potency": "inactive"}, {"smiles": "CCCCCCCCCCCCCC(=O)OCC", "Potency": "inactive"}, {"smiles": "C#C[C@]1(O)CC[C@H]2[C@@H]3[C@H](C)CC4=C(CCC(=O)C4)[C@H]3CC[C@@]21C", "Potency": "inactive"}, {"smiles": "CC1=CC(=O)/C(=C(/C)O)C(=O)O1", "Potency": "inactive"}, {"smiles": "CC(C)CC(C)O", "note": "(stereo not given)", "Potency": "inactive"}, {"smiles": "CC/C=C(\\C(=O)N[C@@H]1C(=O)N2C(C(=O)OCOC(=O)C(C)(C)C)=C(COC(N)=O)CS[C@H]12)c1csc(N)n1", "Potency": "inactive"}, {"smiles": "CC[Si](OC(C)=O)(OC(C)=O)OC(C)=O", "Potency": "inactive"}, {"smiles": "C1CCC2OC2C1", "note": "(stereo not given)", "Potency": "inactive"}, {"smiles": "CNCCCN1c2ccccc2CCc2ccccc21", "Potency": "inactive"}, {"smiles": "Cn1c(=O)cc(Oc2ccc(F)cc2F)c2cnc(NCC(C)(C)O)nc21", "Potency": "inactive"}, {"smiles": "O=C(Nc1ccc(Cl)cc1)Nc1ccc(Cl)c(Cl)c1", "Potency": "inactive"}, {"smiles": "C[CH2][Ge]([Cl])([CH2]C)[CH2]C", "Potency": "inactive"}, {"smiles": "ClC(Cl)(Cl)c1ccc(C(Cl)(Cl)Cl)cc1", "Potency": "inactive"}, {"smiles": "O=C(O)CN(CC(=O)O)CC(=O)O", "Potency": "inactive"}, {"smiles": "c1ccc2n[nH]nc2c1", "Potency": "inactive"}, {"smiles": "C[C@](N)(Cc1ccc(O)c(O)c1)C(=O)O", "Potency": "inactive"}, {"smiles": "CCCCCCCCCCCCSC", "Potency": "inactive"}, {"smiles": "N#CCCNCCC#N", "Potency": "inactive"}, {"smiles": "CN(C)c1ccncc1", "Potency": "inactive"}, {"smiles": "COc1cc(O)cc(O)c1", "Potency": "inactive"}, {"smiles": "NC1CCCCC1N", "note": "(stereo not given)", "Potency": "inactive"}, {"smiles": "CC1CC(C)C(=O)C1=O", "note": "(stereo not given)", "Potency": "inactive"}, {"smiles": "CC(=O)c1ccc(C)cc1", "Potency": "inactive"}, {"smiles": "CCCCOC(=O)c1ccc(O)cc1", "Potency": "inactive"}, {"smiles": "O=C(O)c1[nH]n(-c2ccc(S(=O)(=O)O)cc2)c(=O)c1N=Nc1ccc(S(=O)(=O)O)cc1", "Potency": "inactive"}, {"smiles": "CCCCCCCCCCCO", "Potency": "inactive"}, {"smiles": "CCCCCC(N)=O", "Potency": "inactive"}, {"smiles": "Oc1ccc(-c2ccc(O)cc2)cc1", "Potency": "inactive"}, {"smiles": "N[C@H](Cc1c[nH]c2ccccc12)C(=O)O", "Potency": "inactive"}, {"smiles": "O=C1CCCCC1C1CCCCC1", "note": "(stereo not given)", "Potency": "inactive"}, {"smiles": "CCN(CC)c1ccc(N=Nc2ccccc2)cc1", "Potency": "inactive"}, {"smiles": "COc1cc(C(=O)NC2CCCNC2)cc(OC)c1OC", "note": "(stereo not given)", "Potency": "inactive"}, {"smiles": "Cc1c(C)c2c(c(C)c1OC(=O)CCC(=O)O)CC[C@@](C)(CCC[C@H](C)CCC[C@H](C)CCCC(C)C)O2", "Potency": "inactive"}, {"smiles": "NC1=NCC2c3ccccc3Cc3ccccc3N12", "note": "(stereo not given)", "Potency": "inactive"}, {"smiles": "CN1CC(=O)N2[C@H](c3ccc4c(c3)OCO4)c3[nH]c4ccccc4c3C[C@@H]2C1=O", "Potency": "inactive"}, {"smiles": "c1ccc2c(c1)[nH]c1ccccc12", "Potency": "inactive"}, {"smiles": "CCCCCCCCOC(C)=O", "Potency": "inactive"}, {"smiles": "O=C(Nc1ccc2c(O)c(N=Nc3ccc(N=Nc4ccc(S(=O)(=O)O)cc4)cc3)c(S(=O)(=O)O)cc2c1)c1ccccc1", "Potency": "inactive"}, {"smiles": "C=C(C)C(=O)OCC(C)C", "Potency": "inactive"}, {"smiles": "CCCCCCCCC=O", "Potency": "inactive"}]}, {"assay": "cAMP Responsive Elements (CRE) small molecule agonists, cell-based qHTS assay: qHTS cell viability counter screen (AID 2060914); note: nearly all actives have a fitted effect of over 50% in size", "conditions": "CRE-bla HEK293T viability, CellTiter-Glo luminescence, 5 h; series mostly up to 92.4 µM", "how_it_was_run": "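CRE-bla HEK 293T cells, plated 18 h at 37 °C, were exposed to compounds for 3 h at 37 °C/5% CO2. Viability was then measured in the same wells by CellTiter-Glo luminescence after 30 min at room temperature.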", "values": [{"smiles": "CCOc1ccc(N=Nc2ccc(/C=C/c3ccc(N=Nc4ccc(OCC)cc4)cc3S(=O)(=O)O)c(S(=O)(=O)O)c2)cc1", "Potency": "inactive"}, {"smiles": "CCCCCCCCCCCCCC(=O)OCC", "Potency": "inactive"}, {"smiles": "C#C[C@]1(O)CC[C@H]2[C@@H]3[C@H](C)CC4=C(CCC(=O)C4)[C@H]3CC[C@@]21C", "Potency": "inactive"}, {"smiles": "CC1=CC(=O)/C(=C(/C)O)C(=O)O1", "Potency": "inactive"}, {"smiles": "CC(C)CC(C)O", "note": "(stereo not given)", "Potency": "inactive"}, {"smiles": "CC/C=C(\\C(=O)N[C@@H]1C(=O)N2C(C(=O)OCOC(=O)C(C)(C)C)=C(COC(N)=O)CS[C@H]12)c1csc(N)n1", "Potency": "inactive"}, {"smiles": "CC[Si](OC(C)=O)(OC(C)=O)OC(C)=O", "Potency": "inactive"}, {"smiles": "C1CCC2OC2C1", "note": "(stereo not given)", "Potency": "inactive"}, {"smiles": "CNCCCN1c2ccccc2CCc2ccccc21", "Potency": "inactive"}, {"smiles": "Cn1c(=O)cc(Oc2ccc(F)cc2F)c2cnc(NCC(C)(C)O)nc21", "Potency": "inactive"}, {"smiles": "O=C(Nc1ccc(Cl)cc1)Nc1ccc(Cl)c(Cl)c1", "Potency": "inactive"}, {"smiles": "C[CH2][Ge]([Cl])([CH2]C)[CH2]C", "Potency": "inactive"}, {"smiles": "ClC(Cl)(Cl)c1ccc(C(Cl)(Cl)Cl)cc1", "Potency": "inactive"}, {"smiles": "O=C(O)CN(CC(=O)O)CC(=O)O", "Potency": "inactive"}, {"smiles": "c1ccc2n[nH]nc2c1", "Potency": "inactive"}, {"smiles": "C[C@](N)(Cc1ccc(O)c(O)c1)C(=O)O", "Potency": "inactive"}, {"smiles": "CCCCCCCCCCCCSC", "Potency": "inactive"}, {"smiles": "N#CCCNCCC#N", "Potency": "inactive"}, {"smiles": "CN(C)c1ccncc1", "Potency": "inactive"}, {"smiles": "COc1cc(O)cc(O)c1", "Potency": "inactive"}, {"smiles": "NC1CCCCC1N", "note": "(stereo not given)", "Potency": "inactive"}, {"smiles": "CC1CC(C)C(=O)C1=O", "note": "(stereo not given)", "Potency": "inactive"}, {"smiles": "CC(=O)c1ccc(C)cc1", "Potency": "inactive"}, {"smiles": "CCCCOC(=O)c1ccc(O)cc1", "Potency": "inactive"}, {"smiles": "O=C(O)c1[nH]n(-c2ccc(S(=O)(=O)O)cc2)c(=O)c1N=Nc1ccc(S(=O)(=O)O)cc1", "Potency": "inactive"}, {"smiles": "CCCCCCCCCCCO", "Potency": "inactive"}, {"smiles": "CCCCCC(N)=O", "Potency": "inactive"}, {"smiles": "Oc1ccc(-c2ccc(O)cc2)cc1", "Potency": "inactive"}, {"smiles": "N[C@H](Cc1c[nH]c2ccccc12)C(=O)O", "Potency": "inactive"}, {"smiles": "O=C1CCCCC1C1CCCCC1", "note": "(stereo not given)", "Potency": "inactive"}, {"smiles": "CCN(CC)c1ccc(N=Nc2ccccc2)cc1", "Potency": "inactive"}, {"smiles": "COc1cc(C(=O)NC2CCCNC2)cc(OC)c1OC", "note": "(stereo not given)", "Potency": "inactive"}, {"smiles": "Cc1c(C)c2c(c(C)c1OC(=O)CCC(=O)O)CC[C@@](C)(CCC[C@H](C)CCC[C@H](C)CCCC(C)C)O2", "Potency": "inactive"}, {"smiles": "NC1=NCC2c3ccccc3Cc3ccccc3N12", "note": "(stereo not given)", "Potency": "inactive"}, {"smiles": "CN1CC(=O)N2[C@H](c3ccc4c(c3)OCO4)c3[nH]c4ccccc4c3C[C@@H]2C1=O", "Potency": "inactive"}, {"smiles": "c1ccc2c(c1)[nH]c1ccccc12", "Potency": "inactive"}, {"smiles": "CCCCCCCCOC(C)=O", "Potency": "inactive"}, {"smiles": "O=C(Nc1ccc2c(O)c(N=Nc3ccc(N=Nc4ccc(S(=O)(=O)O)cc4)cc3)c(S(=O)(=O)O)cc2c1)c1ccccc1", "Potency": "inactive"}, {"smiles": "C=C(C)C(=O)OCC(C)C", "Potency": "inactive"}, {"smiles": "CCCCCCCCC=O", "Potency": "inactive"}]}]}
